From PubChem BioAssay
Calls of active or inactive are those of the source. Unless noted, no rule for the calls is given here.

What was measured:
[1] = anti-His antibody binders, primary screen, artefact control for SMM control protein annotation, biochemical, small-molecule microarray, 635 nm fluorescence (AID 1128); conditions: anti-His Alexa647 antibody binding, higher = more signal;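 also: score merges feature fluorescence with signal-to-noise for each printed compound spot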
[2] = system: Human papillomavirus type 1a E7 protein (residues 1-88); experiment: HPV1a E7 small-molecule binders, primary screen, biochemical, small-molecule microarray, residues 1-88, 635 nm (AID 1129); conditions: small-molecule microarray binding, fluorescence 635 nm; higher = more signal
[3] = biological target: Focal adhesion kinase 1 (Homo sapiens) (UniProt Q05397); experiment: small-molecule microarray binders of FAK, primary screen, biochemical, 635/667 nm fluorescence, BSA, DTT (AID 1130); conditions: PTK2 binding, 635 nm fluorescence, higher = more signal;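 also: composite of spot emission at 667 nm and signal to noise over triplicate slides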
Focal adhesion kinase 1 (Homo sapiens), sequence (Q05397 whole entry, looked up): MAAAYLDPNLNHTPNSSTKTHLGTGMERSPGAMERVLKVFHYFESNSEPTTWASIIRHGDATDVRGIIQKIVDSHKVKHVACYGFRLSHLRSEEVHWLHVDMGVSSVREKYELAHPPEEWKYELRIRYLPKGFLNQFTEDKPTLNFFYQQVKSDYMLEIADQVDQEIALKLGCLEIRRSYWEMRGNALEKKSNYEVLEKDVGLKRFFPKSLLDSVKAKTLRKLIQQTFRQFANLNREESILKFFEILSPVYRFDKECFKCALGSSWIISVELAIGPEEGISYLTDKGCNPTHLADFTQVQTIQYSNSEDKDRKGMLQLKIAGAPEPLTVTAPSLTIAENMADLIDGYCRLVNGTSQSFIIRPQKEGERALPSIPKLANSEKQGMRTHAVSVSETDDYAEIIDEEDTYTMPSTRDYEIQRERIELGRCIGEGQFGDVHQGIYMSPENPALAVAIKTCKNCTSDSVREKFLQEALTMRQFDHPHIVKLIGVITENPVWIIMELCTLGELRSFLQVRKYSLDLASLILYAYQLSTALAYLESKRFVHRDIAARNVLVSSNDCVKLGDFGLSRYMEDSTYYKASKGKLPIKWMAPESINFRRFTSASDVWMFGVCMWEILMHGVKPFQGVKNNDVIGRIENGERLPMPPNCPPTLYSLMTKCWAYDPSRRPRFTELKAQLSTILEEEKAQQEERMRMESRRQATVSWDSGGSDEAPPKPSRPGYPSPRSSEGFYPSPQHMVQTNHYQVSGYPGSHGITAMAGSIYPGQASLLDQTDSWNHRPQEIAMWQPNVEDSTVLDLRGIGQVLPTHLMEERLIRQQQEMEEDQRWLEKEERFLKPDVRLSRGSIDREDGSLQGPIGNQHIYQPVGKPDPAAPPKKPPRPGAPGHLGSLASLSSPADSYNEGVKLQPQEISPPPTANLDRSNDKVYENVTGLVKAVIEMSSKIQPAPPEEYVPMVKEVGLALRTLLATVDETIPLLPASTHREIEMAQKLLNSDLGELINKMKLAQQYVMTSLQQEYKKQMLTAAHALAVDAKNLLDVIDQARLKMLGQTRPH

[4] = system: Fibrinogen (Alexa647-labelled); experiment: fibrinogen binders on compound microarrays, profiling panel, artefact control for SMM control-protein annotation, biochemical, small-molecule microarray, 635/667 nm fluorescence (AID 1131); conditions: fibrinogen-A647 binding fluorescence, higher = more signal;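 also: z-score merges 667 nm fluorescence with per-spot signal-to-noise over triplicate slides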
[5] = biological target: Follistatin (Homo sapiens) (UniProt P19883); experiment: follistatin binders on small-molecule microarrays, primary screen, biochemical, small-molecule microarray, 635/667 nm fluorescence (AID 1132); conditions: FST binding, 635 nm fluorescence, higher = more signal
Follistatin (Homo sapiens), sequence (P19883 whole entry, looked up): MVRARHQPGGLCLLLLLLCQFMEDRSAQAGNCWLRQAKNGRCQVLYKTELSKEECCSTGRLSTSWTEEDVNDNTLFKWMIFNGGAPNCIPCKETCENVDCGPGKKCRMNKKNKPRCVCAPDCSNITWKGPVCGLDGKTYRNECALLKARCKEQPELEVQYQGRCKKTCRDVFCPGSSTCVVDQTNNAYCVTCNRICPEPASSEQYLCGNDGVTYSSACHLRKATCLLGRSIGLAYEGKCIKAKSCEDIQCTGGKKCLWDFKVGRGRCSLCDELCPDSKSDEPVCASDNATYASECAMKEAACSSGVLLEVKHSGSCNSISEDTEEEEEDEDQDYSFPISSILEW

[6] = biological target: Fibroblast growth factor 2 (Homo sapiens) (UniProt P09038); experiment: FGF2 binders on small-molecule microarrays, primary screen, biochemical, small-molecule microarray, 635/667 nm fluorescence (AID 1133); conditions: small-molecule microarray binding, FGF2, fluorescence 635/667; higher = more signal
Fibroblast growth factor 2 (Homo sapiens), sequence (P09038 whole entry, looked up): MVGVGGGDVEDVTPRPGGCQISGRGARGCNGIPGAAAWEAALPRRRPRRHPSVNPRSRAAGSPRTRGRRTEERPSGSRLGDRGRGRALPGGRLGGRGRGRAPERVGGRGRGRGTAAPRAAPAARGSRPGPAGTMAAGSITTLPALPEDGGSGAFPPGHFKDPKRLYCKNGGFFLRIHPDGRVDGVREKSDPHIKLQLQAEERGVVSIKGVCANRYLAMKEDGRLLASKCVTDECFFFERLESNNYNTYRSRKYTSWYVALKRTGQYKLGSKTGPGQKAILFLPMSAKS

[7] = mitochondrial membrane potential change in A549 cells, profiling panel, cell-based, JC-1 fluorescence, basal, 24 h, 100 nL (AID 1138); conditions: higher = more signal;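 also: A549 lung adenocarcinoma cells under basal conditions with no added stimulus; test concentration not given here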
Lefty1 = Lefty1 binders on small-molecule microarrays, primary screen, biochemical, small-molecule microarray, 635/667 nm fluorescence (AID 1139); conditions: small-molecule microarray binding, fluorescence 635/667; higher = more signal
[8] = system: wheat germ agglutinin (Triticum aestivum), Alexa647-labelled; experiment: wheat germ agglutinin binders on compound microarrays, profiling panel, artefact control for SMM control-protein annotation, biochemical, small-molecule microarray, 635/667 nm fluorescence (AID 1140); conditions: WGA-A647 binding, 635 nm fluorescence, higher = more signal;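 also: score merges 667 nm feature emission with signal to noise over triplicate slides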
[9] = biological target: Luciferin 4-monooxygenase (Photinus pyralis) (UniProt P08659); experiment: firefly luciferase enzyme inhibitors, primary screen, biochemical, luminescence, purified enzyme, 2006 set (AID 1141); conditions: SteadyGlo luminescence, 30 min, higher = more signal, called active from +8 up or from −8 down;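 also: cell-free assay with purified firefly luciferase at 100 ng per well in PBS; test concentration not given here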
Luciferin 4-monooxygenase (Photinus pyralis), sequence (P08659 whole entry, looked up): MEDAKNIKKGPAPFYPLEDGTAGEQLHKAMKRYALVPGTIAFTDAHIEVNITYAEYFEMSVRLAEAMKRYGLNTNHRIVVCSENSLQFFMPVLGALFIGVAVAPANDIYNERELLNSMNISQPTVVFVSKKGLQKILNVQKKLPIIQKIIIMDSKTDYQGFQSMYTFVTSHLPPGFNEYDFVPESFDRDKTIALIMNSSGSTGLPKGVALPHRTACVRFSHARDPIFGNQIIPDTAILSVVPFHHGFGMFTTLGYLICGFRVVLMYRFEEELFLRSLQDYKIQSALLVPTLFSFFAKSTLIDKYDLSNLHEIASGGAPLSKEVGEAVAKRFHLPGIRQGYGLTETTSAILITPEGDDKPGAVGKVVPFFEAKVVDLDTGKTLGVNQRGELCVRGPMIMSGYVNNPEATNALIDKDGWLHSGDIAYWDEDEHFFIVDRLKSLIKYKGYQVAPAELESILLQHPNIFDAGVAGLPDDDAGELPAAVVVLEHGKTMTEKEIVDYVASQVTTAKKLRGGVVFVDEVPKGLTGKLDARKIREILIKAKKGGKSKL

[10] = system: Wnt5a (protein binding on small-molecule microarray); experiment: Wnt5a binders on small-molecule microarray, primary screen, biophysical, 635/667 nm fluorescence (AID 1142); conditions: 635 nm fluorescence, higher = more signal;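 also: fluorescence read at 667 nm with signal to noise per printed feature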
[11] = cell viability in Huh7 cells, primary screen, cytotoxicity control for HCV replication inhibitor project, CellTiter-Glo luminescence, basal, 48 h (AID 1143); conditions: Huh7 HCV replicon, higher = more signal, called active from +8 up or from −8 down;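 also: Huh7 hepatoma cells carrying a hepatitis C replication reporter with no stimulus; test concentration not given here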
[12] = P. aeruginosa biofilm formation inhibitors, primary screen, PAO1 strain, BacTiter-Glo luminescence, LB-PBS (AID 1144); conditions: 12 h, higher = more signal
[13] = CREB reporter modulators without forskolin, primary screen, cell-based, PC12, CRE-LacZ reporter, unstimulated (AID 1145); conditions: no forskolin, luminescence, 4.5 h, higher = more signal, called active from +8 up or from −8 down
[14] = CREB reporter modulators under forskolin, primary screen, cell-based, PC12, CRE-LacZ reporter, forskolin-stimulated (AID 1146); conditions: luminescence, 4.5 h, higher = more signal, called active from +8 up or from −8 down;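 also: PC12 cells with 6xCRE LacZ reporter stimulated by forskolin 10 µM; beta-galactosidase reporter signal reflecting CREB driven transcription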
[15] = biological target: Streptavidin (Streptomyces avidinii) (UniProt P22629); experiment: streptavidin binders on small-molecule microarray, primary screen, artefact control for SMM compound annotation, biophysical, 635/667 nm fluorescence (AID 1147); conditions: streptavidin binding, higher = more signal;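 also: signal reflects streptavidin binding to arrayed compounds as a control protein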
Streptavidin (Streptomyces avidinii), sequence (P22629 whole entry, looked up): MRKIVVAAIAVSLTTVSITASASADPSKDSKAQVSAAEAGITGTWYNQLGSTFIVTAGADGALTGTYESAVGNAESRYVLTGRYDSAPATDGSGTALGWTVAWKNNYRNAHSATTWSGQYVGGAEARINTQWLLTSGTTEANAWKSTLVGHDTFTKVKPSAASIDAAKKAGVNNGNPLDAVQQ

[16] = small-molecule binders of probe aInhba, primary screen, biochemical, small-molecule microarray, 635/667 nm fluorescence (AID 1148); conditions: higher = more signal;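 also: score merges 667nm spot fluorescence with signal-to-noise for antibody binding to printed compounds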
Torsin-1A (Homo sapiens) [17] = biological target: Torsin-1A (Homo sapiens) (UniProt O14656); experiment: torsin A binders from cell lysate, primary screen, small-molecule microarray, wild-type, 635/667 nm (AID 1149); conditions: COS7 hTOR1A-WT lysate, 635 nm fluorescence, higher = more signal
Torsin-1A (Homo sapiens), sequence (O14656 whole entry, looked up): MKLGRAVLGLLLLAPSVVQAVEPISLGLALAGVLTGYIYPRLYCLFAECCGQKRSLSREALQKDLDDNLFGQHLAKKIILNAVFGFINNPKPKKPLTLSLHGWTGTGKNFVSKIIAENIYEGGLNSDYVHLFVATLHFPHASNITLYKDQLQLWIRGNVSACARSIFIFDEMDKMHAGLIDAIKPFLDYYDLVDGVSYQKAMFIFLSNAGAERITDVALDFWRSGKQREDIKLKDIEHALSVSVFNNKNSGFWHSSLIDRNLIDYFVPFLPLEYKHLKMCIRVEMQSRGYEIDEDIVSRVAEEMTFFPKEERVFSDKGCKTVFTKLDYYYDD

Torsin-1A (Homo sapiens) [18] = biological target: Torsin-1A (Homo sapiens) (UniProt O14656); experiment: small-molecule binders of mutant TOR1A in lysate, primary screen, cell lysate, small-molecule microarray, COS7 lysate, 635/667 nm fluorescence (AID 1150); conditions: COS7 hTOR1A mutant lysate, 635 nm fluorescence, higher = more signal;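 also: score pools 667 nm emission and signal to noise measuring lysate protein binding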
[19] = system: Sonic hedgehog protein (Shh); experiment: small-molecule binders of Shh protein, primary screen, biochemical, small-molecule microarray, 635/667 nm fluorescence (AID 1151); conditions: small-molecule microarray binding, 635 nm fluorescence; higher = more signal;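 also: Shh protein binding to compounds spotted on small-molecule microarray slides; score combines spot fluorescence intensity with signal-to-noise across triplicate slides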

SMILES	composite z-score [1]	composite z-score [2]	composite z-score [3]	composite z-score [4]	composite z-score [5]	composite z-score [6]	z-score [7]	composite z-score (Lefty1)	composite z-score [8]	z-score [9]	composite z-score [10]	z-score [11]	z-score [12]	z-score [13]	z-score [14]	composite z-score [15]	composite z-score [16]	composite z-score (Torsin-1A (Homo sapiens) [17])	composite z-score (Torsin-1A (Homo sapiens) [18])	composite z-score [19]
C=CC[C@]1(C(=O)O)N=C(c2ccc(OCCCO)cc2)O[C@H]1c1ccccc1N=[N+]=[N-]	0.258	-0.171	0.0806	-0.17	-0.0493	-0.124	1.28	-1.09	0.0828	-12.3 (active)	0.477	-0.426 (inactive)	1.09 (inactive)	0.629 (inactive)	-1.32 (inactive)	1.27	-0.026	0.0545	0.125	-0.373
CC(C)C[C@@H]1NC(=O)[C@H]2C[C@@H](C(=O)NCCCCCC[N+](C)(C)C)[C@@H](c3ccc(O)cc3)N2C1=O	2.28	-0.194	-0.188	-1.44	1.16	0.839	-0.603	0.467	0.952	0.779 (inactive)	-0.266	-0.0365 (inactive)	-0.337 (inactive)	-0.122 (inactive)	-0.281 (inactive)	-0.308	-0.0719	0.87	0.951	1.7
CCOC(=O)C[C@H]1[C@H](OC(=O)Cc2ccc3c(c2)OCO3)[C@@H](NC(=O)c2ccc3ccccc3c2)c2cc(OCCCO)ccc2N1C(=O)Cc1ccc(OC)cc1	-0.708	0.836	0.211	0.561	0.413	0.441	0.751	0.55	0.353	-0.953 (inactive)	-0.0175	-0.602 (inactive)	-0.0536 (inactive)	4.83 (inactive)	0.135 (inactive)	0.348	0.386	0.242	0.485	0.673
C=CCN1C(=O)[C@@]2(Cc3ccccc3)N=C(c3ccc(OCCCO)cc3)O[C@H]2c2ccccc21	1.69	1.23	0.665	0.578	1.39	1.08	-0.993	0.398	0.648	-5.51 (inactive)	0.358	-1.81 (inactive)	0.294 (inactive)	1.07 (inactive)	-0.984 (inactive)	0.653	0.346	0.238	1.56	1.28
O=C1O[C@H](c2ccccc2)[C@H](c2ccccc2)N2[C@H]1[C@@H](C(=O)NC[C@H](O)c1ccccc1)[C@]1(C(=O)Nc3ccc(C#CC4(O)CCCCCC4)cc31)[C@H]2c1ccc(OCCO)cc1	2.52	1.2	0.285	0.641	1.06	1.04	-1.2	-0.0254	0.959	-1.23 (inactive)	0.288	-5.26 (inactive)	-0.37 (inactive)	-0.231 (inactive)	-0.581 (inactive)	0.463	0.0082	0.127	0.644	0.756
COCCOC(=O)N1C(=O)[C@@]2(c3cc(C#CC4=CCCCC4)ccc31)[C@H](C(=O)NC[C@H](O)c1ccccc1)[C@H]1C(=O)O[C@H](c3ccccc3)[C@H](c3ccccc3)N1[C@@H]2c1ccccc1OCCO	0.69	1.17	0.985	0.943	1.34	0.825	-1.49	1.09	1.09	-0.855 (inactive)	0.255	-5.75 (inactive)	0.423 (inactive)	0.48 (inactive)	-0.99 (inactive)	0.634	0.243	0.453	0.509	1.53
